Laboratory results as given in PubChem BioAssay (NCI).
This is part of a sample that, as a whole, favours compounds with a hit. Of some 83,000 tested, about 20% had one in any assay.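 A percent growth of 40 corresponds to 60% growth inhibition; 0 means no net growth; -100 means all cells died. Active threshold: below 10.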 Activity calls are given as the source filed them.

Legend:
Experiment in all cases: NCI-60 one-dose screen, 48 h (100 = growth as untreated, 0 = no growth, -100 = all killed)
Conditions in all cases: 10 µM unless noted
[1] = test system: SR leukemia
[2] = test system: RPMI-8226 leukemia
[3] = test system: OVCAR-8 ovarian
[4] = test system: OVCAR-5 ovarian
[5] = test system: OVCAR-4 ovarian
[6] = test system: SK-OV-3 ovarian
[7] = test system: OVCAR-3 ovarian
[8] = test system: HS 578T breast
[9] = test system: NCI/ADR-RES ovarian
[10] = test system: IGROV1 ovarian

Measured: growth

CN1CCN(C(=O)/C=C/c2ccc([N+](=O)[O-])o2)CC1
inactive: [1] 53.6% | [2] 82.3% | [3] 77.4% | [4] 127% | [5] 76.3% | [6] 100% | [7] 92% | [8] 69.2% | [9] 99.7%

c1cncc(-c2nc3ccccc3[nH]2)c1
inactive: [1] 90.6% | [2] 75.3% | [3] 98.4% | [4] 86.5% | [5] 104% | [6] 95.3% | [7] 98.6% | [8] 78.4%

COC(=O)c1oc2c(C(C)=O)c(OCCCN(C)C)ccc2c1C
inactive: [1] 95% | [2] 97.2% | [3] 111% | [4] 101% | [5] 96.4% | [6] 121% | [10] 30.1% | [9] 87.4%

COc1cc(-c2nc3ccccc3s2)ccc1OCc1nc2n(n1)S(=O)(=O)c1ccccc1N2c1ccccc1
inactive: [1] 23.7% | [2] 88.9% | [3] 103% | [4] 104% | [5] 102% | [6] 110% | [10] 56.1% | [8] 97% | [9] 107%

Oc1ccc(Cl)cc1Sc1cc(Cl)ccc1O
inactive: [1] 90.4% | [2] 86.3% | [3] 90.8% | [4] 100% | [5] 70.2% | [6] 106% | [7] 77% | [8] 108% | [9] 101%

CCC1S/C(=N\N=C(/C)c2cccs2)N(c2ccccc2)C1=O (stereo unspecified)
active: [10] -27.2%
inactive: [1] 32.6% | [2] 110% | [3] 97.3% | [4] 111% | [5] 99.7% | [6] 121% | [8] 123% | [9] 99%

COc1ccccc1N1CCN(CC(O)COc2c(Br)c(Br)c(Br)c3c2OC(C)(C)C3)CC1 (stereo unspecified)
active: [1] -50.4% | [2] 1.1% | [10] -19.7%
inactive: [3] 62.2% | [4] 61.2% | [5] 30.4% | [6] 84.2% | [8] 67.3% | [9] 45.7%

CN1CCN(CC(O)COc2c(Br)c(Br)c(Br)c3c2OC(C)(C)C3)CC1 (stereo unspecified)
active: [1] -26.4% | [2] -11.3% | [10] -66.9%
inactive: [3] 91.1% | [4] 78.9% | [5] 82.3% | [6] 109% | [8] 55.5% | [9] 64.5%

CCN(CC)c1ccc(C2CC(c3cc(OC)c(OC)c(OC)c3)=NN2)cc1 (stereo unspecified)
active: [1] -10.8% | [2] -13.1% | [3] 6.48% | [6] 5.94% | [8] -13.3% | [9] -37%
inactive: [4] 40.6% | [5] 37.2% | [10] 17.7%

CN1CCN(Cn2nc(-c3cc(Cl)cc(Cl)c3Cl)n(/N=C/c3ccc(Cl)cc3)c2=S)CC1
inactive: [1] 38.7% | [2] 96.3% | [3] 93.5% | [4] 96.3% | [5] 94.5% | [6] 101% | [10] 108% | [8] 112% | [9] 96.6%

COc1cc(NC(C)CCCN2C(=O)c3ccccc3C2=O)c2nccc(C)c2c1OC (stereo unspecified)
inactive: [1] 33% | [2] 64.3% | [3] 91.6% | [4] 110% | [5] 70.5% | [6] 107% | [10] 44.1% | [8] 98.7% | [9] 74%

CCC1S/C(=N\N=C(/C)c2ccco2)N(c2ccccc2)C1=O (stereo unspecified)
inactive: [1] 92.4% | [2] 60.4% | [3] 106% | [4] 105% | [5] 98.4% | [6] 135% | [8] 231% | [9] 105%
active: [10] -17.1%

CCCCCCCCCCCC(=O)OCCNC(=O)C[n+]1ccccc1
inactive: [1] 104% | [2] 100% | [3] 97.4% | [4] 113% | [5] 105% | [6] 96.7% | [7] 115% | [8] 139% | [9] 113%

Nn1c(SCC(=O)Nc2cc(Cl)c(Cl)cc2Cl)nnc1-c1cc(F)c(Cl)cc1Cl
inactive: [1] 99.5% | [2] 132% | [3] 97.5% | [4] 108% | [5] 120% | [6] 105% | [10] 55.2% | [8] 103% | [9] 99.7%

COc1ccccc1N1CCN(CCCOc2ccc(OCCCN3CCN(c4ccccc4OC)CC3)c(C(=O)c3cc(OC)c(OC)c(OC)c3)c2)CC1
inactive: [1] 99.7% | [2] 155% | [3] 105% | [4] 109% | [5] 109% | [6] 100% | [10] 122% | [8] 106% | [9] 105%

C=C(C)[C@@H]1C/C=C(\COC(=O)[C@H](OC(C)=O)C(NC(=O)c2ccccc2)c2ccccc2)CC[C@H]2O[C@]2(C)CC/C=C(\C)CC1 (stereo partly specified)
inactive: [3] 86.7% [5 µM] | [4] 88.7% [5 µM] | [5] 62.3% [5 µM] | [6] 87.7% [5 µM] | [10] 45.9% [5 µM] | [8] 79.5% [5 µM] | [9] 62.9% [5 µM]
active: [1] 3.12% [5 µM] | [2] -6.61% [5 µM]

CN(C)c1ccc(/C=N/n2c(-c3cc(F)c(Cl)cc3Cl)nn(CN3CCOCC3)c2=S)cc1
inactive: [1] 83.6% | [2] 97.2% | [3] 104% | [4] 92.8% | [5] 106% | [6] 101% | [10] 104% | [9] 97.3%

COc1cc(-c2nc3ccccc3s2)ccc1OCc1nc2n(n1)S(=O)(=O)c1ccccc1N2C
inactive: [1] 27.1% | [2] 61.2% | [3] 74.5% | [4] 99.1% | [5] 93.3% | [6] 84.6% | [10] 25.6% | [8] 48.7% | [9] 93%

N#Cc1c(N)nc2c(c1N)C(c1ccc(Cl)cc1)C1=C(CCCC1=O)N2c1sc2c(c1C#N)CCCC2 (stereo unspecified)
inactive: [1] 41.8% | [2] 75.5% | [3] 84.4% | [4] 74.8% | [5] 89.9% | [6] 89.1% | [10] 89.6% | [8] 86.7% | [9] 81.1%

COc1cc(/C=C/C(=O)c2c(C)n([O-])c3cc(C)c(C)cc3[n+]2=O)cc(OC)c1OC
inactive: [1] 29% | [2] 38.8% | [3] 63.2% | [4] 111% | [5] 73.3% | [6] 86.6% | [8] 69% | [9] 72%
active: [10] -21.3%

CN(C)c1ccc(/C=c2\s/c(=C\C(=O)C(C)(C)C)[nH]c2=O)cc1
inactive: [1] 92.1% | [2] 104% | [3] 102% | [4] 99.7% | [6] 100% | [10] 88.5% | [7] 102% | [8] 103% | [9] 103%

O=C(Nc1ccc(-n2ccc3c(NC(=O)c4ccccc4)ncnc32)cc1)c1ccc(Cl)c(C(F)(F)F)c1
inactive: [4] 52% | [6] 65.6% | [10] 15.3% | [9] 29.9%
active: [1] -19.6% | [2] 6.7% | [3] 3.65% | [7] -3.5%

O=S(=O)(Nc1cccc2cc(OS(=O)(=O)c3ccccc3)ccc12)c1ccccc1
inactive: [1] 25.5% | [2] 62.1% | [3] 75.2% | [4] 91% | [6] 61.8% | [10] 72.5% | [7] 66.1% | [8] 57.3% | [9] 46.2%

Nc1ncnc2c1c(-c1ccc(Oc3ccccc3)cc1)nn2C[C@H]1SSC[C@H]1O
active: [1] -40% | [6] -20.8% | [10] -26.5% | [7] -9.53%
inactive: [2] 42.8% | [3] 20.5% | [4] 64.1% | [8] 21.6% | [9] 22.4%

COc1ccc(/C(Cl)=N/N=C(\Cl)c2cc(OC)c(OC)c(OC)c2)cc1OC(C)=O
inactive: [1] 77.4% | [2] 89.4% | [3] 79.9% | [4] 107% | [6] 80% | [10] 105% | [7] 101% | [8] 90.4% | [9] 89.1%

O=C(O)c1cccc2oc(-c3ccccc3O)nc12
inactive: [1] 47.6% | [2] 50.4% | [3] 31.9% | [4] 74.7% | [6] 58.4% | [10] 60.5% | [7] 15.5% | [8] 80.4% | [9] 19.8%

CC(Cc1cccc(C(F)(F)F)c1)NCCOC(=O)c1ccccc1 (stereo unspecified)
inactive: [1] 92.4% | [2] 116% | [3] 110% | [5] 110% | [6] 106% | [10] 105% | [7] 115% | [8] 101% | [9] 92.9%

COC(=O)Nc1nc2ccc(Sc3ccccc3)cc2[nH]1
active: [3] 9.03% | [7] -78.1% | [9] -30.1%
inactive: [1] 14.5% | [2] 42.1% | [5] 49.4% | [6] 13.5% | [10] 30.4% | [8] 30.3%

CCn1c(C)nc([N+](=O)[O-])c1Sc1nc(N)nc2nc[nH]c12
inactive: [1] 16.6% | [3] 24.1% | [4] 31.7% | [10] 77.5% | [7] 24.5% | [8] 50.4% | [9] 25.5%
active: [2] 3.41% | [6] 5.32%

CNCCCOc1c(Br)cc(CCNC(=O)/C(Cc2ccc(OC)c(Br)c2)=N/O)cc1Br
inactive: [3] 73.2% | [4] 86.7% | [6] 63.4% | [10] 49.5% | [7] 65.5% | [8] 37.6% | [9] 81.3%
active: [1] -30.7% | [2] 8.44%
